Data as given in ChEMBL document CHEMBL2218924, “A broad activity screen in support of a chemogenomic map for kinase signalling research and drug discovery” (Biochem J, 2013).

Experiments:
[1] = molecular target: T1, Ephrin type-B receptor 1 (Homo sapiens) (UniProt P54762); details: at 10 µM
T1 sequence (whole entry): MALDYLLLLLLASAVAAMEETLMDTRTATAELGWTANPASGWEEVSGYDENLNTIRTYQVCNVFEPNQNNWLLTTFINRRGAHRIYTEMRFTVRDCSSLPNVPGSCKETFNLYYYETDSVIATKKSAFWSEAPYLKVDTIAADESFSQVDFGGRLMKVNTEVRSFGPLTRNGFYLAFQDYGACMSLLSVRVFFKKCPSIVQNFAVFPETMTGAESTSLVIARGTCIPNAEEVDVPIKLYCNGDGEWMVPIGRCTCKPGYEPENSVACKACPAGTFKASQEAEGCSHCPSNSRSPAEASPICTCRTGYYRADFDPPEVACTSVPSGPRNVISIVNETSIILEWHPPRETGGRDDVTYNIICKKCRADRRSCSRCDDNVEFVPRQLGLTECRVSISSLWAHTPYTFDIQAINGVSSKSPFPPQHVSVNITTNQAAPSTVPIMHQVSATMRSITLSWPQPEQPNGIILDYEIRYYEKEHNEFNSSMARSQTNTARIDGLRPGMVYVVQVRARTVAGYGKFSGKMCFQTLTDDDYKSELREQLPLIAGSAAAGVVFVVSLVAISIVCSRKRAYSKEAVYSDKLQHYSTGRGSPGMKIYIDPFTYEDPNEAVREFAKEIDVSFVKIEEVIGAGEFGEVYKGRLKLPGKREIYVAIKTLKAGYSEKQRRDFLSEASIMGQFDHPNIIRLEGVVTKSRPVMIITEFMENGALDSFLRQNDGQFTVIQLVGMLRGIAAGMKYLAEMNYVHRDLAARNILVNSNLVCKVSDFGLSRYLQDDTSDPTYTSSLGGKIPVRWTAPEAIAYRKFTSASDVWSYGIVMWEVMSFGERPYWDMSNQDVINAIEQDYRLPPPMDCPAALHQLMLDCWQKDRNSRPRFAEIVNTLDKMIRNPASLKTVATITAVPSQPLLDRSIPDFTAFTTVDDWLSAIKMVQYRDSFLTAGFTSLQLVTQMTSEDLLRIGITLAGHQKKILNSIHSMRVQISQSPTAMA

[2] = molecular target: T2, Ephrin type-B receptor 2 (Homo sapiens) (UniProt P29323); details: at 1 µM
T2 sequence (whole entry): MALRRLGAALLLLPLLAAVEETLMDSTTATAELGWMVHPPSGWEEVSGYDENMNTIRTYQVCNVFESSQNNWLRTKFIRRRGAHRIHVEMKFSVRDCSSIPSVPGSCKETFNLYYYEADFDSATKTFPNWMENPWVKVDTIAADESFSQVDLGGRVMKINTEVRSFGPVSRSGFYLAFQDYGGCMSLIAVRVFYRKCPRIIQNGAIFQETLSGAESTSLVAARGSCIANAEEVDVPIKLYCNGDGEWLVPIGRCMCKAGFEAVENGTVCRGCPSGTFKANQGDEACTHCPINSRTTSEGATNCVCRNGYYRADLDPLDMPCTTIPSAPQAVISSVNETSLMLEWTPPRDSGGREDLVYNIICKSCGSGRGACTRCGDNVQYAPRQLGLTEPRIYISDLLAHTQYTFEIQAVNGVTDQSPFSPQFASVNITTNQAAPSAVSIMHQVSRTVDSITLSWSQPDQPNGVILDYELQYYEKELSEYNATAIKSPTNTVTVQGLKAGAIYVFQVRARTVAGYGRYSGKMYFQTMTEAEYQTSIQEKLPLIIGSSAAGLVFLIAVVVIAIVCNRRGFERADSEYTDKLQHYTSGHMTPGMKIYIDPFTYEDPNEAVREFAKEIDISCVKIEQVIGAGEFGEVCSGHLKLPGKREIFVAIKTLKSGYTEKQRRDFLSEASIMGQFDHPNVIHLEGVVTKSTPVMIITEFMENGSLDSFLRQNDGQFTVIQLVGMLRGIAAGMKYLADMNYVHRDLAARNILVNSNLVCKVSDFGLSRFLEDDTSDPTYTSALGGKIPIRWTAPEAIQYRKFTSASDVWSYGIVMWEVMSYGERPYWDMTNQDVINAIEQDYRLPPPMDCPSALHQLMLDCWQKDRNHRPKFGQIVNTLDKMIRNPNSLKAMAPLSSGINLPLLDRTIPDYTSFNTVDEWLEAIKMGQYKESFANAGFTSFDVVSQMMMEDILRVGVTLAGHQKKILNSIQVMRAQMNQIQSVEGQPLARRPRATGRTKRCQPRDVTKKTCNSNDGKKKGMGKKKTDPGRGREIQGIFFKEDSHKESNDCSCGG

[3] = molecular target: T2, Ephrin type-B receptor 2 (Homo sapiens); details: at 10 µM
[4] = molecular target: T3, Ephrin type-B receptor 3 (Homo sapiens) (UniProt P54753); details: at 1 µM
T3 sequence (whole entry): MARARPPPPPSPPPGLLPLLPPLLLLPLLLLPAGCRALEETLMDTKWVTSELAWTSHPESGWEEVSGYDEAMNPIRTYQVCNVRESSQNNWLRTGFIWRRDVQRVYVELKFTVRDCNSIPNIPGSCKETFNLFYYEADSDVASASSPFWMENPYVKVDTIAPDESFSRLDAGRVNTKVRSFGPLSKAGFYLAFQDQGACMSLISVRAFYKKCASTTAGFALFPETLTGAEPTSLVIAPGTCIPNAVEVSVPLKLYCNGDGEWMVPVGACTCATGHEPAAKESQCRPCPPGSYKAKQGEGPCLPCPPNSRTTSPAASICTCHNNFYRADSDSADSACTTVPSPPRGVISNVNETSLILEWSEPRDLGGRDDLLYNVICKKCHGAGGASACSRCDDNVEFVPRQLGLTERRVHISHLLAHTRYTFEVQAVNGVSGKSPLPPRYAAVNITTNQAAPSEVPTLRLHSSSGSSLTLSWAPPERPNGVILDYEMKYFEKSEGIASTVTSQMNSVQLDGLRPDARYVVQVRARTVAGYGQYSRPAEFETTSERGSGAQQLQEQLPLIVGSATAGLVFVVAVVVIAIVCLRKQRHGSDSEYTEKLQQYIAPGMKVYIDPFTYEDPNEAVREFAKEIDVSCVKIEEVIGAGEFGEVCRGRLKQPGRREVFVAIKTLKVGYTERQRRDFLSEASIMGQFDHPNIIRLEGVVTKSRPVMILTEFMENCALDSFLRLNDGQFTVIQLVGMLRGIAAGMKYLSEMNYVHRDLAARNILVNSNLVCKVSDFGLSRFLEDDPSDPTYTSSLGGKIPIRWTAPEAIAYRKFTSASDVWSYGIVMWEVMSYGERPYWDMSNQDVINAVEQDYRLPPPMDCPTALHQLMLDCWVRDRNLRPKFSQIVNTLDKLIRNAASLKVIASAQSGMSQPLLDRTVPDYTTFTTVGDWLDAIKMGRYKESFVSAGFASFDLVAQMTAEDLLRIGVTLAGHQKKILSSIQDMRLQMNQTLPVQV

[5] = molecular target: T3, Ephrin type-B receptor 3 (Homo sapiens); details: at 10 µM
[6] = molecular target: T4, Ephrin type-B receptor 4 (Homo sapiens) (UniProt P54760); details: at 1 µM
T4 sequence (whole entry): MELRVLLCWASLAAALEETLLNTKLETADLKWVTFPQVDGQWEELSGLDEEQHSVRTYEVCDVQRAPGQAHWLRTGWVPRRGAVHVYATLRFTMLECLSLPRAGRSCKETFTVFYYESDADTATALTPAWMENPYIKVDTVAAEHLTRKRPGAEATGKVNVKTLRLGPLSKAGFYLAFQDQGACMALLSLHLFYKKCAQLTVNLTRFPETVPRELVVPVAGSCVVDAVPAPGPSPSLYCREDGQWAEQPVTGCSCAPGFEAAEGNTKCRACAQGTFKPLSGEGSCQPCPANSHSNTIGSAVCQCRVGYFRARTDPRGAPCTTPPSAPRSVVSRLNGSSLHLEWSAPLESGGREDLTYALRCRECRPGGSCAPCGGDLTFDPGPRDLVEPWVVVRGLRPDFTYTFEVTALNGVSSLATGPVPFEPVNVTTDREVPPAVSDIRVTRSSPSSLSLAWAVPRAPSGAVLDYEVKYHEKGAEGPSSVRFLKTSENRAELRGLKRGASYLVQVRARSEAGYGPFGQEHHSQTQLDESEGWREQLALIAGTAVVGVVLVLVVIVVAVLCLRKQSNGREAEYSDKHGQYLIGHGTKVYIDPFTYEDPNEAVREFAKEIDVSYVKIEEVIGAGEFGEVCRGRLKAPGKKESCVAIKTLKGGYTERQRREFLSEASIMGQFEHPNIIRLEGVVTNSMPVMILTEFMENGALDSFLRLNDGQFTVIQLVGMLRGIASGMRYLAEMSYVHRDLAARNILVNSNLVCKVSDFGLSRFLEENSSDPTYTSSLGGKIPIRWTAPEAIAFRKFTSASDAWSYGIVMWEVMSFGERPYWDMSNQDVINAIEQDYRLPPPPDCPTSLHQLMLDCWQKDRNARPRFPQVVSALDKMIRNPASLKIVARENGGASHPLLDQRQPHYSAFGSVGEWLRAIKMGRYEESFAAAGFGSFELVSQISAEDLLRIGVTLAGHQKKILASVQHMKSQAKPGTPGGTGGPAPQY

[7] = molecular target: T4, Ephrin type-B receptor 4 (Homo sapiens); details: at 10 µM
[8] = molecular target: Receptor tyrosine-protein kinase erbB-4 (Homo sapiens) (UniProt Q15303); details: at 1 µM
Chain of Receptor tyrosine-protein kinase erbB-4 (Homo sapiens) (Q15303 whole entry): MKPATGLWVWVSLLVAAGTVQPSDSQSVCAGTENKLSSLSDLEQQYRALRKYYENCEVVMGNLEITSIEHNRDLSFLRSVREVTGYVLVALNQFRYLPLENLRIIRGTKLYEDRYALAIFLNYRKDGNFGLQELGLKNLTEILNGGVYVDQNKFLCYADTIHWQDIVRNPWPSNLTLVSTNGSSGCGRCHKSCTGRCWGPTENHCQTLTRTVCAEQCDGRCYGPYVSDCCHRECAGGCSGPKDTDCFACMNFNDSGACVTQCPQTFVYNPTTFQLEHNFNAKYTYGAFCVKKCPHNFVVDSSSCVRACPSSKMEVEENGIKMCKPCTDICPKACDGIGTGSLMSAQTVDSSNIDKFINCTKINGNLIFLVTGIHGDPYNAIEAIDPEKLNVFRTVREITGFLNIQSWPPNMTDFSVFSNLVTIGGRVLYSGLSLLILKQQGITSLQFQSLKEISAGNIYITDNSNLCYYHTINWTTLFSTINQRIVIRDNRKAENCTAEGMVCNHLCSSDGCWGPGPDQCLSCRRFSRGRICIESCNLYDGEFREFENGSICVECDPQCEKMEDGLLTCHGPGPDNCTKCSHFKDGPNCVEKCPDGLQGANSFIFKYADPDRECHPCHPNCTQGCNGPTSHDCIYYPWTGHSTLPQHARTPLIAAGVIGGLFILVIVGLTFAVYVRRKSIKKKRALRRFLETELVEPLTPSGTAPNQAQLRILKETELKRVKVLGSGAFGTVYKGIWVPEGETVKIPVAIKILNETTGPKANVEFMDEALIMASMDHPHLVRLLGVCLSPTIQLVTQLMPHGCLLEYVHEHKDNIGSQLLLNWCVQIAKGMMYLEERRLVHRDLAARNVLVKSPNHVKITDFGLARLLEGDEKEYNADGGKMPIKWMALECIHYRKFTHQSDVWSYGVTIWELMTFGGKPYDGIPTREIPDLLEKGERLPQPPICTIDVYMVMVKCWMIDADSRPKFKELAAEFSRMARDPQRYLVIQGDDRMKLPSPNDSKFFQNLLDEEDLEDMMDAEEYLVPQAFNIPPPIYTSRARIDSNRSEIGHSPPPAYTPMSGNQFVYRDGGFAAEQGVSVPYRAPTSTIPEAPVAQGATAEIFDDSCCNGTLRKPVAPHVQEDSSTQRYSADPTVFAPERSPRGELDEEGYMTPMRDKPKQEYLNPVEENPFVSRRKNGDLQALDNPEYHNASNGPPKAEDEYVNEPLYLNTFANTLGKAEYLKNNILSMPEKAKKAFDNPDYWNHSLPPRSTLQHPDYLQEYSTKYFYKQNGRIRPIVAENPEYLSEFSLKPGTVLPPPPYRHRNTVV

[9] = molecular target: Receptor tyrosine-protein kinase erbB-4 (Homo sapiens) (UniProt Q15303); details: at 10 µM
[10] = molecular target: Focal adhesion kinase 1 (Homo sapiens) (UniProt Q05397); details: at 1 µM
Chain of Focal adhesion kinase 1 (Homo sapiens) (Q05397 2-1052 limits assumed): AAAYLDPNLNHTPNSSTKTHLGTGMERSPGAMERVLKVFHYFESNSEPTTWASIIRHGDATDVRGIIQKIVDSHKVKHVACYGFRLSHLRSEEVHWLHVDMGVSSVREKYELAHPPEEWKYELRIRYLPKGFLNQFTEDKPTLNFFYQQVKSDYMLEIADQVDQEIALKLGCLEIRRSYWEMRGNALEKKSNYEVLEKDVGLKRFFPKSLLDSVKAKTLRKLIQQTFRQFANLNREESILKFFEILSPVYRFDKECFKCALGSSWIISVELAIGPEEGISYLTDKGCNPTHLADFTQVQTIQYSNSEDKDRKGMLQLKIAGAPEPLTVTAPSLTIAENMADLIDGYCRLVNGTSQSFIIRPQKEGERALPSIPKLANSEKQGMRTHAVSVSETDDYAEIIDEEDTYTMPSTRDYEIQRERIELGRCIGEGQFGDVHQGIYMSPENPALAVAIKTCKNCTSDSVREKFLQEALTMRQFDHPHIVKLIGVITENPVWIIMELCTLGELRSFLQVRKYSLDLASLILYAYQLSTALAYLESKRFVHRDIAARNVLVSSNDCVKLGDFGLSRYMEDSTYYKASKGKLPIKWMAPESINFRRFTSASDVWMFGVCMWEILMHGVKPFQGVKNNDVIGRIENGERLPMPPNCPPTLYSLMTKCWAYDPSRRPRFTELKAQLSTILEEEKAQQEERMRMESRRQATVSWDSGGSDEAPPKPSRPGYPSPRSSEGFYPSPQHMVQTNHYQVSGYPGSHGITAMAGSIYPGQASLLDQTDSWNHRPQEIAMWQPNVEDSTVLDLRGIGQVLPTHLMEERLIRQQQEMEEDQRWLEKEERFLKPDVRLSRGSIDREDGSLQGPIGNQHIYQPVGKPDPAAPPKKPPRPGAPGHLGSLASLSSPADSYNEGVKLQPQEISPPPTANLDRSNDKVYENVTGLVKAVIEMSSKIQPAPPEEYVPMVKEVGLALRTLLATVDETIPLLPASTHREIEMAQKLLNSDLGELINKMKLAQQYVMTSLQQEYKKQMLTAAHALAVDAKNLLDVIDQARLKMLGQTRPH

Q: Which residual activity [1] does the source give for `O=C1Nc2ccc3ncsc3c2/C1=C/c1c[nH]cn1` here?
A: The residual activity was 9%.

Q: What about the residual activity [2] of the same compound?
A: The residual activity was 87%.

Q: And the residual activity [3]?
A: The residual activity was 29%.

Q: And the residual activity [4]?
A: The residual activity was 120% (inactive).

Q: And the residual activity [5]?
A: Its residual activity is 131%.

Q: What about the residual activity [6] of the same compound?
A: The residual activity was 79%.

Q: And the residual activity [7]?
A: Its residual activity is 29%.

Q: And the residual activity [8]?
A: The residual activity was 88%.

Q: What about the residual activity [9] of the same compound?
A: Its residual activity is 102%.

Q: What about the residual activity [10] of the same compound?
A: Its residual activity is 73%.
